PubChem BioAssay (Tox21)
Values joined by “and” are separate entries in the source; they are usually repeats but may differ in a detail not shown here. Equal values may be shown once. Results filed as inconclusive are left out. Active and inactive are the calls of the source. Unless noted, calls follow the shape of the dose curve; as a rule, active = well fitted curve in the direction sought with a large enough effect in the repeat runs; inconclusive = weak or mixed curves; inactive = no such curve, though single readings can be large; an effect the other way counts as inactive or inconclusive.

Experiments:
[1] = qHTS assay to identify small molecule agonists of the hypoxia (HIF-1) signaling pathway - cell viability counter screen (AID 1224844; calls by dose curve; also: nearly all actives have a fitted effect of over 50% in size)
How it was run: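 Luminescent ATP content (CellTiter-Glo, 30 min, room temperature) served as the viability measure in HRE-bla ME-180 cells exposed to compounds for 17 hrs in low-serum medium (0.5% dialyzed FBS).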

[2] = qHTS assay to identify small molecule agonists of H2AX (AID 1224845; active = well fitted activation curve with a large enough effect in the signal ratio in the repeat runs, not every such curve was filed as active; the % refers to the signal ratio)
How it was run: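 Wild-type CHO-K1 cells, plated overnight, exposed 3hr at 37C to 15 concentrations (0.76% DMSO final). Lysed, then HTRF anti-pH2AX (S139) cryptate and anti-H2AX-d2 antibodies, 24 hr room temperature; 665/620 nm emission read.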

[3] = qHTS assay to identify small molecule agonists of the hypoxia (HIF-1) signaling pathway (AID 1224846; active = well fitted activation curve with a large enough effect in the signal ratio in the repeat runs, not every such curve was filed as active; the % refers to the signal ratio)
How it was run: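 Measured by blue/green FRET after loading CCF4-AM: beta-lactamase expressed from a hypoxia response element in ME-180 cells. Test agents were delivered in DMSO and left 17 hrs; cells had been plated 5 hrs earlier in low-serum (0.5% dialyzed FBS) medium.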

[4] = qHTS assay to identify small molecule agonists of H2AX - cell viability counter screen (AID 1224847; calls by dose curve; also: top concentration of the series differs between compounds; nearly all actives have a fitted effect of over 30% in size)
How it was run: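 CHO-K1 wt, 1000 cells/well, o/n 37C; cpds 15 conc, 3 h 37C, 0.76% DMSO; CellTiter-Glo, 30 min RT, luminescence.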

[5] = qHTS RealTime-Glo MT Cell Viability Assay in HepG2 cells - 24 hour (AID 1224867); also: nearly all actives have a fitted effect of over 50% in size
How it was run: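 Tox21 10K library screened in qHTS format on HepG2 cells carrying RealTime-Glo reagents. Compounds were added after a 5 h preincubation, and the luminescent signal from continuous culture was measured repeatedly during 40 h treatment.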

[6] = qHTS RealTime-Glo MT Cell Viability Assay in HEK293 cells - 32 hour (AID 1224868); also: nearly all actives have a fitted effect of over 50% in size; also: potency is read from the fitted curve at half-maximal effect; as to activity change, negative = cytotoxic: top concentration of the series differs between compounds
How it was run: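 Luminescence generated by NanoLuc from substrate produced by living HEK293 cells served as the viability signal. Each value reflects the reading at its stated time point during continuous 40 h compound exposure at 37 C.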

[7] = A CellTox Green Cytotoxicity Assay to monitor cytotoxicity in HEK293 cells - 0 hour (AID 1224869); also: nearly all actives have a fitted effect of over 50% in size
How it was run: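 Each value comes from one timepoint of a single continuous run in which HEK293 cells with CellTox Green were exposed to compound for up to 40 h at 37 C, dye fluorescence rising with cell death.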

[8] = qHTS RealTime-Glo MT Cell Viability Assay in HepG2 cells - 40 hour (AID 1224870); also: nearly all actives have a fitted effect of over 50% in size
How it was run: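 HepG2 cells (600/well) mixed with RealTime-Glo MT reagent, settled 5 h at 37 C/5% CO2 before compound addition. Nonlytic NanoLuc luminescence from viable-cell prosubstrate reduction read repeatedly during 40 h treatment at 37 C.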

[9] = qHTS assay to identify small molecule antagonists of the estrogen related receptor (ERR) signaling pathway from Tox21 library (AID 1224848); also: nearly all actives have a fitted effect of over 50% in size; also: potency is read from the fitted curve at half-maximal effect
How it was run: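 ERR reporter cell line (from NTP) seeded 2,000 cells/well, rested 6 h at 37 C/5% CO2, then pin-dosed with compounds in DMSO. After 18 h at 37 C, ONE-Glo added; luminescence read after 30 min at room temperature.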

[10] = qHTS assay to identify small molecule agonists of the estrogen related receptor (ERR) signaling pathway from Tox21 library (AID 1224849; calls by dose curve; also: nearly all actives have a fitted effect of over 15% in size); conditions: ERR reporter cell line, ONE-Glo luciferase, 18 h; at 92.4 µM (top of the series)
How it was run: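 We plated ERR reporter cells, waited 6 h, added compounds in DMSO by pin tool and incubated them 18 h at 37 C. ONE-Glo was then added and luminescence read after 30 min.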
% is scaled to controls: 0 for no effect and ±100 for the full control effect.

O=C(O)CCCOc1ccc(Cl)cc1Cl
inactive: Potency [1] | Potency [2] | outcome [3] | Potency [4] | Potency [5] | Potency [6] | Potency [7] | Potency [8]

COCc1cnc(C2=NC(C)(C(C)C)C(=O)N2)c(C(=O)O)c1 (stereo not drawn)
inactive: Potency [1] | Potency [2] | outcome [3] | Potency [5] | Potency [6] | Potency [7] | Potency [8]

N#CC(C#N)=C(C#N)C#N
inactive: Potency [1] | Potency [2] | outcome [3] | Potency [9] | activity change, positive = activation [10] -1.38% | Potency [5] | Potency [6] | Potency [7] | Potency [8]

CC(C)c1ccc(NC(=O)N(C)C)cc1
inactive: Potency [1] | Potency [2] | outcome [3] | Potency [9] | Potency [6] | Potency [7] | Potency [8]
active: activity change, positive = activation [10] 33.4%

C[C@H]1O[C@H](OC2[C@@H](O)[C@@H](O)C(O)[C@H](O)[C@H]2O)[C@@H](N)C[C@@H]1N=C(N)C(=O)O (stereo partly drawn)
inactive: Potency [1] | Potency [2] | outcome [3] | Potency [5] | Potency [6] | Potency [7] | Potency [8]

CC(O)CN1CCN(CC(=O)[O-])CCN(CC(=O)[O-])CCN(CC(=O)[O-])CC1.[Gd+3] (stereo not drawn)
inactive: Potency [1] | Potency [2] | outcome [3] | Potency [4] | Potency [6] | Potency [7] | Potency [8]

O=C(O)C(Cl)(Cl)Br
inactive: Potency [1] | Potency [2] | outcome [3] | Potency [5] | Potency [6] | Potency [7] | Potency [8]

CC(C)CCCCCCCOC(=O)c1ccccc1C(=O)OCCCCCCCC(C)C
inactive: Potency [1] | Potency [2] | outcome [3] | Potency [9] | activity change, positive = activation [10] 0.464% | Potency [5] | Potency [6] | Potency [7] | Potency [8]

CCCN(CCOc1c(Cl)cc(Cl)cc1Cl)C(=O)n1ccnc1
active: Potency [9] 15.7 µM and 24.3 µM | Potency [6] 19.9 µM and 27.5 µM
inactive: Potency [1] | Potency [2] | outcome [3] | activity change, positive = activation [10] -62.9% and -57.3% | Potency [5] | Potency [7] | Potency [8]

CC(Oc1cc(Cl)c(Cl)cc1Cl)C(=O)O (stereo not drawn)
inactive: Potency [1] | Potency [2] | outcome [3] | Potency [4] | Potency [6] | Potency [7] | Potency [8]

C=CCc1ccc(OC(=O)Cc2ccccc2)c(OC)c1
inactive: Potency [1] | Potency [2] | outcome [3] | Potency [4] | Potency [7] | Potency [8]

CN(C)C(=O)Nc1cccc(OC(=O)NC(C)(C)C)c1
inactive: Potency [1] | Potency [2] | outcome [3] | activity change, positive = activation [10] -15.7% | Potency [5] | Potency [6] | Potency [7] | Potency [8]

C=C(C)C(=O)OCCCCOC(=O)C(=C)C
inactive: Potency [1] | Potency [2] | outcome [3] | Potency [9] | activity change, positive = activation [10] 2.2% | Potency [5] | Potency [6] | Potency [7] | Potency [8]

CCOP(=O)(O)C(N)=O
inactive: Potency [1] | Potency [2] | outcome [3] | Potency [4] | Potency [6] | Potency [7] | Potency [8]

CC(=O)OC(c1ccccc1)C(Cl)(Cl)Cl (stereo not drawn)
inactive: Potency [1] | Potency [2] | outcome [3] | Potency [5] | Potency [6] | Potency [7] | Potency [8]

O=C(O)c1cc(Cl)ccc1Cl
inactive: Potency [1] | Potency [2] | outcome [3] | Potency [5] | Potency [6] | Potency [7] | Potency [8]

CCOP(=S)(OCC)Oc1ccc(S(C)=O)cc1 (stereo not drawn)
inactive: Potency [1] | Potency [2] | outcome [3] | Potency [9] | activity change, positive = activation [10] -5.68% | Potency [5] | Potency [6] | Potency [7] | Potency [8]

O=C(O)c1cc(I)cc(I)c1I
inactive: Potency [1] | Potency [2] | outcome [3] | Potency [4] | Potency [6] | Potency [7] | Potency [8]

CCOC(=O)C1OC1(C)c1ccccc1 (stereo not drawn)
inactive: Potency [1] | Potency [2] | outcome [3] | Potency [5] | Potency [6] | Potency [7] | Potency [8]

CCCCCCCCCCCCN=C(N)N
inactive: activity change, negative = cytotoxicity [1] -8.49% [at 2.72 µM] | activation (H2AX phosphorylation) [2] -1.39% [at 5.45 µM] | activation [3] 0.622% [at 2.67 µM] | activity change, negative = cytotoxicity [4] -0.757% [at 5.43 µM] | cytotoxicity [7] 9.65% [at 2.72 µM] | activity change, negative = cytotoxic [8] 1.81% [at 2.72 µM]
active: Potency [6] 1.2 µM

CNC(=O)Oc1cccc(N=CN(C)C)c1
inactive: Potency [1] | Potency [2] | outcome [3] | Potency [4] | Potency [6] | Potency [7] | Potency [8]

CCOP(=S)(OCC)SCSc1cc(Cl)ccc1Cl
inactive: Potency [1] | Potency [2] | outcome [3] | Potency [6] | Potency [7] | Potency [8]

CN(C1CCCCC1)C1CCCCC1
inactive: Potency [1] | Potency [2] | outcome [3] | Potency [4] | Potency [6] | Potency [7] | Potency [8]

Cc1nnc(-c2ccccc2)c(=O)n1N
inactive: Potency [1] | Potency [2] | outcome [3] | Potency [4] | Potency [6] | Potency [7] | Potency [8]

O=C1NC(=O)C(=O)C(=O)N1
inactive: Potency [1] | Potency [2] | outcome [3] | Potency [6] | Potency [7] | Potency [8]

CCC1CCC(=O)O1 (stereo not drawn)
inactive: Potency [1] | Potency [2] | outcome [3] | Potency [4] | Potency [6] | Potency [7] | Potency [8]

CN[C@@H](C)[C@H](O)c1ccccc1
inactive: Potency [1] | Potency [2] | outcome [3] | Potency [4] | Potency [6] | Potency [7] | Potency [8]

O=C(N[C@H]1CN2CCC1CC2)c1ccc2c(c1)OCCO2
inactive: Potency [1] | Potency [2] | outcome [3] | Potency [9] | activity change, positive = activation [10] 0.537% | Potency [5] | Potency [6] | Potency [7] | Potency [8]

CC(C)(c1ccccc1)c1cc(-n2nc3ccccc3n2)c(O)c(C(C)(C)c2ccccc2)c1
inactive: Potency [1] | Potency [2] | outcome [3] | Potency [5] | Potency [6] | Potency [7] | Potency [8]

CCCCCBr
inactive: Potency [1] | Potency [2] | outcome [3] | Potency [5] | Potency [7] | Potency [8]

COC(=O)C1(O)c2ccccc2-c2ccccc21
inactive: Potency [1] | Potency [2] | outcome [3] | Potency [5] | Potency [6] | Potency [7] | Potency [8]
